Compound activity deposited in PubChem by National Center for Advancing Translational Sciences (NCATS).
ELG1 repair inh – ELG1-dependent DNA repair inhibition. 2.3% of 330,000 active. Potency, µM (highest dose often 46.1 µM), most hits filed as inhibitors. AID 504467. HEK293T ELG1-luciferase reporter, luminescence, 16 h; DNA damage induced by 5-fluorouridine; further: nearly all actives have a fitted effect of over 55% in size
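HEK293T cells expressing luciferase-tagged ELG1 (2,000/well) received 5-Fluorouridine plus compound or DMSO for 16 hr at 37 °C. Luciferase was read by ONE-Glo luminescence after 30 min at room temperature.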
Rab9 prom act – Rab9 promoter activation; Huh7 Rab9 promoter-luciferase reporter, luminescence, 24 h; Potency, µM (top dose mostly 9.22 µM), actives largely listed as activators; 2.8% of 320,000 active; further: nearly all actives have a fitted effect of over 60% in size
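Huh7 reporter line, Rab9 promoter upstream of luciferase. Compound exposure 24 h at 37 °C in reduced-serum medium with 10% FBS. Read-out: luminescence.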
FLuc modulator – counter-screen for miR-21 project: firefly luciferase inhibitors or activators; P08659; purified FLuc, Km substrates, luminescence inhibition; Potency, µM (top dose mostly 57.5 µM), usual class: inhibitors; 6.9% of 360,000 active; AID 588342; further: nearly all actives have a fitted effect of over 55% in size
Target sequence (P08659 whole entry, looked up): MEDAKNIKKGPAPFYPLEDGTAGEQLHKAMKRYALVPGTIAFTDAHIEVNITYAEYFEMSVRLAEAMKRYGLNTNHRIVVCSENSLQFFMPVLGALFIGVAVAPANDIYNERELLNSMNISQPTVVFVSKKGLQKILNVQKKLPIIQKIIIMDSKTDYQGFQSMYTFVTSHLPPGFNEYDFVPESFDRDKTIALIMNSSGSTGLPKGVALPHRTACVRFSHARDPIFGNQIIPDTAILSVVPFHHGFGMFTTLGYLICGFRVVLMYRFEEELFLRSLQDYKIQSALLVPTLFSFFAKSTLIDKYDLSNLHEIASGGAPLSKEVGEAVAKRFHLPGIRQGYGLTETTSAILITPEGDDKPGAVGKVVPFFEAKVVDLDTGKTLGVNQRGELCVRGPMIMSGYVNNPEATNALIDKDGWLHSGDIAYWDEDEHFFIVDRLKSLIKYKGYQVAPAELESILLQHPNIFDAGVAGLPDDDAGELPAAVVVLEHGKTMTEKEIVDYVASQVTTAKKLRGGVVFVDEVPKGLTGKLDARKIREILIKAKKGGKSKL
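Purified P. pyralis luciferase (10nM final) with 10uM D-luciferin and 10uM ATP (Km levels) in 50mM Tris acetate pH 7.5, 10mM Mg acetate, 0.01% Tween-20, 0.05% BSA; qHTS 6-point titration, ~60 µM downward; luminescence read.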
ELG1 genotoxic – inducers of genotoxicity in HEK293T ELG1-luciferase cells. HEK293T ELG1-luciferase reporter, luminescence, 16 h. Potency, µM (top dose mostly 46 µM), actives largely listed as activators. 1.3% of 330,000 active. AID 504466; further: nearly all actives have a fitted effect of over 60% in size
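HEK293T cells expressing luciferase-tagged ELG1 were exposed to compound or DMSO vehicle for 16 hr at 37 °C and 5% CO2. Luciferase activity was then measured with ONE-Glo after 30 min at room temperature.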
SMN2 splice enh – enhancers of SMN2 splice variant expression | HEK293 SMN2-luciferase splicing reporter, luminescence, 30-36 h | Potency, µM (doses to about 46.1 µM), hits mostly activators | 2.8% of 210,000 active; further: nearly all actives have a fitted effect of over 55% in size
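HEK293 cells carry an SMN2 minigene-luciferase reporter in which exon 7 inclusion puts luciferase in frame. Cells were seeded at 2000 cells/well, attached for 10-12 hours, then exposed to compounds for 30-36 hours at 37C before ONE-Glo luminescence.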
NPC1 prom act – activates the NPC1 promoter; Potency, µM (highest dose often 9.22 µM), actives largely listed as activators; Huh7 NPC1 promoter luciferase reporter, 24 h; 2.4% of 320,000 active; further: nearly all actives have a fitted effect of over 60% in size
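Luminescence from an NPC1 promoter-driven luciferase reporter in stably transfected Huh7 cells was measured after 24 h compound treatment at 37 °C, followed by 10 min ambient incubation with luciferase detection reagent.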
Hits are given with their value; – = inactive; ? = inconclusive; · = no result shown; [ ] = dose if it differs, or a comment. Rows were chosen to be rich in hits. Some 9.2% of all compounds tested hit in one or more screens of this group. The call rests on the fitted dose curve; in most records, active means well fitted curve in the direction sought with a large enough effect; inconclusive means small, poorly fitted or top-dose-only effect, or another doubt; inactive means no such curve, though single readings can be large; an effect the other way counts as inactive or inconclusive.

SMILES	ELG1 repair inh	Rab9 prom act	FLuc modulator	ELG1 genotoxic	SMN2 splice enh	NPC1 prom act
Cc1ccc(NC(=O)C2CCCN(c3ncnc4c3nc3n4CCCCC3)C2)nc1 (stereo not given)	3.3µM	–	–	–	·	–
Cc1ccc(NC(=O)c2ccc(OCC3CCCO3)cc2)nc1 (stereo not given)	?	1µM	4.8µM	?	·	1.8µM
CN(C(=O)CSc1nc(N)c2c3c(sc2n1)CSC(C)(C)C3)c1ccccc1	21µM	–	?	–	–	–
O=C(COc1ccc(Cl)cc1Br)Nc1nnc(C2CC2)s1	?	–	–	–	·	–
O=C1N[C@@H](c2ccccc2)COC(=O)[C@H](Cc2ccc(F)cc2)CC/C=C/C[C@H]1CC(=O)N(CCO)Cc1ccccc1	?	·	·	–	·	·
COc1cc(/C=C2/C(=O)N(c3ccc(C(=O)O)cc3)N=C2C)cc(OC)c1O	–	–	?	–	·	–
Cc1ccc(S(=O)(=O)N2CCC(C(=O)N3CCCC3C(=O)N[C@@H](CC(C)C)C(=O)NCC(N)=O)CC2)cc1 (stereo not given in full)	–	–	–	–	·	–
Cn1cccc1C(=O)N1CCC2(CCCN(c3ccccn3)C2)CC1	·	·	·	·	–	·
COc1ccc(-c2nsc(SCC(=O)Nc3ccc4c(c3)OCO4)n2)cc1	?	–	–	–	–	–
CC(=O)C(Sc1nc(-c2ccccc2Cl)nc2c1c(=O)n(C)c(=O)n2C)C(=O)N(C)C (stereo not given)	·	·	–	·	·	·
COc1cc(/C=C2/C(=N)N3C(SC)=NSC3=NC2=O)ccc1OC(=O)c1ccco1	?	?	27µM	?	·	?
Cc1cccc(NC(=O)c2c(NC(=O)C(F)(F)F)sc3c2CCCCC3)c1	·	·	13.5µM	·	–	·
CCCn1c(/C=C/c2ccco2)nc2ccccc21	?	–	12µM	–	14µM	–
CCOC(=O)c1ccc(NC2=CC(=O)C(=O)c3ccccc32)cc1	–	–	–	–	?	–
O=C(O)c1ccc(N2C(=O)CC(N3CCN(c4ccc(Cl)cc4)CC3)C2=O)cc1 (stereo not given)	?	–	–	–	·	–
COc1ccc2cc3cc(C(=O)N4CCCC(C)C4)oc3nc2c1 (stereo not given)	?	2µM	5.4µM	?	·	2.5µM
CCCOc1ccccc1/C=C(\C#N)C(=O)Nc1cccc(C)n1	–	–	10.7µM	–	·	–
COC(=O)c1ccc(/C=N/OCC(=O)NC2CCCC(C)C2C)cc1 (stereo not given)	–	–	–	–	–	–
COc1ccccc1N1C(=N)S/C(=C\c2ccc(-c3ccccc3C(=O)O)o2)C1=O	–	–	?	–	–	–
CCOC(=O)c1ccc(NCc2nc3ccccc3[nH]2)cc1	?	?	21µM	?	–	?
O=[N+]([O-])c1ccc(S(=O)(=O)N2CCC3(CC2)OCCN3S(=O)(=O)c2cccs2)cc1	–	–	–	–	·	–
CNS(=O)(=O)c1ccc2c3c(cccc13)C(=O)N2C	?	–	–	–	·	–
COc1ccc(Cn2nnc(C(=O)Nc3cc(OC)ccc3OC)c2N)cc1	·	·	–	·	–	·
Cc1ccc(OC(=O)c2cc(C)nn2C(C)(C)C)cc1	–	–	–	–	·	–
CCc1c(C)sc2c1CCN(Cc1ccc(F)cc1)C2c1ccccc1 (stereo not given)	·	·	–	·	·	·
SMILES	ELG1 repair inh	Rab9 prom act	FLuc modulator	ELG1 genotoxic	SMN2 splice enh	NPC1 prom act
CCCn1c(C)cc(/C=C(\C#N)C(=O)OCC(=O)NC(=O)NC(C)(C)C)c1C	–	–	17µM	–	–	–
Cc1cccc(-n2c(C)cc(/C=C3/C(=N)N4C(c5ccccc5)=CSC4=NC3=O)c2C)c1	–	–	–	–	–	–
Cc1ccc(OCCSc2ncnc3nc[nH]c23)cc1	?	2.5µM	13µM	9.2µM	–	?
Fc1ccc(COc2ccc(C(=S)N3CCCC3)cc2)cc1	?	1.3µM	21µM	?	·	2.2µM
COc1ccc(-c2csc(N(CC(C)C)C(=O)c3ccco3)n2)cc1	–	–	–	–	·	–
Cc1ccc2[nH]c3c(NCc4ccco4)ncnc3c2c1	?	–	13.5µM	–	–	–
COc1cccc(NC(=O)c2cnsn2)c1	?	–	?	?	–	–
CCOC(=O)/C(C#N)=C/c1c[nH]c2ccccc12	?	–	19µM	–	–	–
CCN(CC)c1ccc(C(=O)NC(=S)N2CCN(Cc3ccc4c(c3)OCO4)CC2)cc1	–	–	21µM	–	–	–
CCCCSc1nnc(-c2c[nH]c3ccccc23)n1C	?	?	15µM	?	–	?
C#CCOCCOCCOCCNc1nc(N2CCN(C(=O)CCCCCCCCCCNC(=O)[C@H](CCCCN)n3cc(CCO)nn3)CC2)nc(N2CCN(C(=O)CCCCCCCCCCNC(=O)[C@H](CCCCN)n3cc(C[C@@H](C)CC)nn3)CC2)n1	?	–	–	–	·	–
NC(=O)c1cc2ccc(O)cc2oc1=Nc1ccccc1	2.3µM	–	–	–	–	?
O=C(N/N=C/c1cccc(OCc2ccccc2)c1)c1cccs1	?	–	13µM	–	–	–
COc1ccc(/C=C2/SC(=S)N(CCCC(=O)Nc3cccc(O)c3)C2=O)cc1	–	–	13.5µM	–	·	–
COc1ccc(-c2cc(-c3cc(OC)ccc3O)[nH]n2)cc1	?	?	23.9µM	9.2µM	?	?
COc1ccc(/C=C2\SC(=S)N(CCC(=O)NC3C=CS(=O)(=O)C3)C2=O)cc1 (stereo not given)	–	–	5.4µM	–	·	–
O=C(Nc1nccs1)c1ccc2c(c1)OCO2	?	1.6µM	6µM	?	·	2.2µM
Cc1ccc(S(=O)(=O)Nc2cccc(-c3ccc(N4CCCCC4)nn3)c2)s1	·	·	1.1µM	·	·	·
CCc1ccc(O)c(-c2cc(C(=O)Nc3cccnc3)[nH]n2)c1	?	2.2µM	11µM	?	·	1.6µM
CCCCOC(=O)c1ccc(NC(C)=O)cc1	?	–	?	–	–	–
CCOC(=O)C1CCCN(C(=O)CNC(=O)c2nn(-c3ccc(OC)c(Cl)c3)c(=O)c3ccccc23)C1 (stereo not given)	?	–	6.75µM	–	·	–
N/C(Cc1ccc([N+](=O)[O-])cc1)=N\OC(=O)c1ccco1	–	–	–	–	·	–
Clc1ccc(-n2ncc3c(NCCCn4ccnc4)ncnc32)cc1	?	?	11µM	8.2µM	–	?
COc1ccc2nc(/N=C/c3c(C)[nH]n(-c4ccc(C)cc4C)c3=O)sc2c1	?	–	26.9µM	–	–	–
CSc1ncnc2c1ncn2CC(=O)[C@H]1CC[C@H]2[C@H]3CCC4=CC(=O)CC[C@@]4(C)[C@@H]3CC[C@@]12C	·	·	·	·	–[9.22 µM]	·
CCn1c(=N)n(CC(=O)c2ccc(Cl)c(Cl)c2)c2ccccc21	?	4µM	?	–	·	4.5µM
